According to PubChem BioAssay AID1159580 (chemical genetic matrix, 2015):
Out of some 5,500 compounds screened, about 2,000 (36%) were called active. About 18% were inconclusive and are not listed. Rule as the data show it: active = normalized growth mostly below about 0.91 (no sharp cut-off); inconclusive = no clear call, values can overlap the other calls; inactive = mostly above about 0.92. This is one part of the list.

Test: chemical genetic growth profiling, strain panel (AID 1159580);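 also: tested at 20 µM; growth read once vehicle control cultures reached saturation at 30 °C; 1 = growth at the plate median or of vehicle wells; lower values mean less growth of the strain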
Conditions: S. cerevisiae deletion strains, growth OD

Measured: normalized growth

O=C(/C=C/c1ccccc1)c1ccc(O)cc1O
active: locus YAL021C, strain ccr4, stronger effect = lower value 0.0748 | locus YAL026C, strain drs2, stronger effect = lower value 0.0615 | locus YAL030W, strain snc1, stronger effect = lower value 0.0587 | locus YBL061C, strain skt5, stronger effect = lower value 0.066 | locus YBR009C, strain hhf1, stronger effect = lower value 0.0651 | locus YBR023C, strain chs3, stronger effect = lower value 0.0637 | locus YBR171W, strain sec66, stronger effect = lower value 0.0801 | locus YBR231C, strain swc5, stronger effect = lower value 0.062 | locus YBR279W, strain paf1, stronger effect = lower value 0.0608 | locus YCL011C, strain gbp2, stronger effect = lower value 0.0582 | locus YCL016C, strain dcc1, stronger effect = lower value 0.0631 | locus YCL061C, strain MRC1, stronger effect = lower value 0.0667 | locus YCL069W, strain vba3, stronger effect = lower value 0.0608 | locus YCR088W, strain abp1, stronger effect = lower value 0.0623 | locus YDL005C, strain med2, stronger effect = lower value 0.0755 | locus YDL040C, strain nat1, stronger effect = lower value 0.0609 | locus YDR001C, strain nth1, stronger effect = lower value 0.0596 | locus YDR069C, strain doa4, stronger effect = lower value 0.0834 | locus YDR137W, strain rgp1, stronger effect = lower value 0.0879 | locus YDR159W, strain sac3, stronger effect = lower value 0.0941 | locus YDR195W, strain ref2 0.114 | locus YDR297W, strain sur2, stronger effect = lower value 0.0595 | locus YDR334W, strain swr1, stronger effect = lower value 0.0664 | locus YDR335W, strain msn5, stronger effect = lower value 0.0605 | locus YDR392W, strain spt3, stronger effect = lower value 0.0975 | locus YEL003W, strain gim4, stronger effect = lower value 0.0559 | locus YEL037C, strain rad23, stronger effect = lower value 0.059 | locus YEL061C, strain CIN8 (second series), stronger effect = lower value 0.0607 | locus YER015W, strain faa2, stronger effect = lower value 0.0634 | locus YER016W, strain bim1, stronger effect = lower value 0.0613 | locus YER111C, strain swi4, stronger effect = lower value 0.0739 | locus YER155C, strain BEM2 (second series), stronger effect = lower value 0.0936 | locus YFR010W, strain ubp6, stronger effect = lower value 0.0802 | locus YGL167C, strain pmr1, stronger effect = lower value 0.0759 | locus YGL173C, strain kem1, stronger effect = lower value 0.0714 | locus YGL227W, strain vid30, stronger effect = lower value 0.0642 | locus YGL240W, strain doc1, stronger effect = lower value 0.0905 | locus YGL253W, strain hxk2, stronger effect = lower value 0.054 | locus YHR013C, strain ard1, stronger effect = lower value 0.122 | locus YHR027C, strain rpn1, stronger effect = lower value 0.0687 | locus YHR030C, strain SLT2, stronger effect = lower value 0.101 | locus YHR079C, strain IRE1, stronger effect = lower value 0.113 | locus YHR142W, strain chs7, stronger effect = lower value 0.0687 | locus YJL092W, strain hpr5, stronger effect = lower value 0.0609 | locus YJL095W, strain BCK1 (second series), stronger effect = lower value 0.0568 | locus YJL095W, strain BCK1, stronger effect = lower value 0.131 | locus YJL115W, strain asf1, stronger effect = lower value 0.0751 | locus YJL129C, strain trk1, stronger effect = lower value 0.0857 | locus YJL154C, strain vps35, stronger effect = lower value 0.0627 | locus YJL164C, strain tpk1, stronger effect = lower value 0.0619 | locus YJL166W, strain qcr8, stronger effect = lower value 0.0694 | locus YJL187C, strain SWE1, stronger effect = lower value 0.0592 | locus YJR066W, strain TOR1, stronger effect = lower value 0.000815 | locus YKL160W, strain elf1, stronger effect = lower value 0.0634 | locus YKR026C, strain gcn3, stronger effect = lower value 0.0638 | locus YKR091W, strain srl3, stronger effect = lower value 0.0604 | locus YLL001W, strain dnm1, stronger effect = lower value 0.059 | locus YLL026W, stronger effect = lower value 0.0586 | locus YLL041C, strain sdh2, stronger effect = lower value 0.063 | locus YLR027C, strain aat2, stronger effect = lower value 0.0578 | locus YLR113W, strain HOG1, stronger effect = lower value 0.216 | locus YLR221C, strain rsa3, stronger effect = lower value 0.0573 | locus YLR258W, strain gsy2, stronger effect = lower value 0.0645 | locus YLR262C, strain YPT6 (second series), stronger effect = lower value 0.0856 | locus YLR320W, strain mms22, stronger effect = lower value 0.0956 | locus YLR342W, strain FKS1, stronger effect = lower value 0.064 | locus YLR357W, strain rsc2, stronger effect = lower value 0.137 | locus YLR370C, strain arc18, stronger effect = lower value 0.0633 | locus YLR384C, strain iki3, stronger effect = lower value 0.0625 | locus YML120C, strain ndi1, stronger effect = lower value 0.0602 | locus YMR058W, strain fet3, stronger effect = lower value 0.0605 | locus YMR125W, strain sto1, stronger effect = lower value 0.0837 | locus YMR129W, stronger effect = lower value 0.061 | locus YMR205C, strain PFK2, stronger effect = lower value 0.0908 | locus YMR231W, strain pep5, stronger effect = lower value 0.0723 | locus YNL071W, strain lat1, stronger effect = lower value 0.0616 | locus YNL183C, strain NPR1, stronger effect = lower value 0.000882 | locus YNL209W, strain ssb2, stronger effect = lower value 0.0674 | locus YNL248C, strain rpa49, stronger effect = lower value 0.0717 | locus YNL322C, strain KRE1 (second series), stronger effect = lower value 0.0685 | locus YNR049C, strain mso1, stronger effect = lower value 0.0592 | locus YOR001W, strain rrp6, stronger effect = lower value 0.0669 | locus YOR070C, strain gyp1, stronger effect = lower value 0.0587 | locus YOR080W, strain dia2, stronger effect = lower value 0.0676 | locus YOR083W, strain WHI5, stronger effect = lower value 0.0633 | locus YOR106W, strain vam3, stronger effect = lower value 0.0654 | locus YOR231W, strain MKK1, stronger effect = lower value 0.108 | locus YOR265W, strain rbl2, stronger effect = lower value 0.0582 | locus YOR270C, strain vph1, stronger effect = lower value 0.0904 | locus YOR290C, strain snf2, stronger effect = lower value 0.0728 | locus YPL051W, strain arl3, stronger effect = lower value 0.0614 | locus YPL078C, strain atp4, stronger effect = lower value 0.0665 | locus YPL106C, strain sse1, stronger effect = lower value 0.102 | locus YPL240C, strain hsp82, stronger effect = lower value 0.058 | locus YPL256C, strain CLN2, stronger effect = lower value 0.118
